According to PubChem BioAssay (EPA / NIEHS):
Calls of active or inactive are those of the source. How the source made its calls: active means hit-call score of the fitted dose curve at least 0.9, where 1 is the maximum; inactive means score below 0.9.

What was measured:
Conditions in all cases: mRNA level, 48 h; actives raise or lower the signal
[1] = read-out: Bcl-2 (BID) gene, BID (gene 637); experiment: LTEA_HepaRG_BID: Life Technologies and Expression Analysis (LTEA) Assay for Bcl-2 (BID) gene using HepaRG (AID 2283476)
Procedure, shortened: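 Gain or loss of BID expression is fitted relative to 0.5% DMSO vehicle. Human HepaRG liver cells received a 48 h chemical exposure over an eight-point concentration range.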

Caspase-3 (Homo sapiens) = Caspase-3 (Homo sapiens) (UniProt P42574); experiment: LTEA_HepaRG_CASP3: Life Technologies and Expression Analysis (LTEA) Assay for cysteine-aspartic acid protease (CASP3) using HepaRG (AID 2283477)
Chain of Caspase-3 (Homo sapiens) (P42574 whole entry, looked up): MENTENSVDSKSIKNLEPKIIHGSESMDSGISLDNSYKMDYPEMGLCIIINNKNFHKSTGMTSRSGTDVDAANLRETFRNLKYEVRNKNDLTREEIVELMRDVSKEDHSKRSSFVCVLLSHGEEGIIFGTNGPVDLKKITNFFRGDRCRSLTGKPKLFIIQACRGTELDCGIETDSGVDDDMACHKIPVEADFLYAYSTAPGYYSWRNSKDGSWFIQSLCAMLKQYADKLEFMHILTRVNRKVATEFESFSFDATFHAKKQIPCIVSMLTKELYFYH
Procedure, shortened: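 Expression of CASP3 was quantified by TaqMan qRT-PCR against three housekeeping genes (ACTB, GAPDH, POLR2A), bidirectionally versus 0.5% DMSO. HepaRG cultures received compounds in duplicate, top 100 uM with half-log steps, for 48 h in serum-free induction medium.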

[2] = read-out: Cytochrome P450 (CYP1A2), CYP1A2 (gene 1544); experiment: LTEA_HepaRG_CYP1A2: Life Technologies and Expression Analysis (LTEA) Assay for Cytochrome P450 (CYP1A2) using HepaRG (AID 2283479);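 on AC50: TaqMan qRT-PCR transcript level normalized to ACTB GAPDH and POLR2A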
Procedure, shortened: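 CYP1A2 transcript measured by TaqMan qRT-PCR against three housekeeping genes after 48-hour chemical exposure of HepaRG cells. Eight-point half-log series topping at 100 uM in 0.5% DMSO, duplicates; gain or loss fitted relative to vehicle.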

[3] = read-out: Cytochrome P450 (CYP2B6), CYP2B6 (gene 1555); experiment: LTEA_HepaRG_CYP2B6: Life Technologies and Expression Analysis (LTEA) Assay for Cytochrome P450 (CYP2B6) using HepaRG (AID 2283481)
Procedure, shortened: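 CYP2B6 transcript level quantified by qRT-PCR against three housekeeping genes, fitted bidirectionally relative to DMSO. HepaRG cultures received chemicals for 48 h, 8-point half-log series from 100 uM in 0.5% DMSO, duplicate wells, serum-free induction medium.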

[4] = read-out: Cytochrome P450 2C19 (Homo sapiens) (UniProt P33261); experiment: LTEA_HepaRG_CYP2C19: Life Technologies and Expression Analysis (LTEA) Assay for CYP2C19 using HepaRG (AID 2283482)
Procedure, shortened: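 CYP2C19 transcript levels by qRT-PCR, normalized to three housekeeping genes, in HepaRG cells after 48 h chemical exposure. Eight-point half-log series topping at 100 uM, 0.5% DMSO vehicle. Increases and decreases both fitted against DMSO.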

CYP2C9 (gene 1559) = experiment: LTEA_HepaRG_CYP2C9: Life Technologies and Expression Analysis (LTEA) Assay for CYP2C9 using HepaRG (AID 2283484)
Procedure, shortened: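 Cells plated 48 h, switched to serum-free induction medium, then treated in duplicate for 48 h at eight concentrations (max 100 uM, 0.5% DMSO). RNA then analysed by qRT-PCR for CYP2C9; curves fitted in both directions relative to DMSO.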

CYP2E1 (gene 1571) = experiment: LTEA_HepaRG_CYP2E1: Life Technologies and Expression Analysis (LTEA) Assay for CYP2E1 using HepaRG (AID 2283485)
Procedure, shortened: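 Differentiated HepaRG cells were treated in duplicate for 48 h with chemicals in 0.5% DMSO, from 100 uM downward in half-log dilutions. RNA was then analysed by qRT-PCR for CYP2E1 induction or loss.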

CYP2C8 (gene 1558) = experiment: LTEA_HepaRG_CYP2C8: Life Technologies and Expression Analysis (LTEA) Assay for CYP2C8 using HepaRG (AID 2283483)
Procedure, shortened: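 CYP2C8 mRNA induction or loss, by qRT-PCR normalized to ACTB/GAPDH/POLR2A, is read in HepaRG cells after 48 h treatment. Concentrations run from 100 uM down in half-log dilutions, with 0.5% DMSO as vehicle and baseline.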

[5] = read-out: Cytochrome P450 (CYP24A1), CYP24A1 (gene 1591); experiment: LTEA_HepaRG_CYP24A1: Life Technologies and Expression Analysis (LTEA) Assay for Cytochrome P450 (CYP24A1) using HepaRG (AID 2283478)
Procedure, shortened: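 mRNA of CYP24A1 quantified by TaqMan qRT-PCR (ACTB/GAPDH/POLR2A normalization) after 48 h chemical exposure of HepaRG cells, top concentration 100 uM, half-log steps, 0.5% DMSO vehicle, duplicates. Curves fitted bidirectionally against DMSO baseline.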

[6] = read-out: cysteine-aspartic acid protease (CASP8), CASP8 (gene 841); experiment: LTEA_HepaRG_CASP8: Life Technologies and Expression Analysis (LTEA) Assay for cysteine-aspartic acid protease (CASP8) using HepaRG (AID 2283480)
Procedure, shortened: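 HepaRG, 48 h exposure, duplicate wells; 8 conc, half-log from 100 uM, 0.5% DMSO. Serum-free induction medium. CASP8 mRNA by TaqMan qRT-PCR, norm. ACTB/GAPDH/POLR2A; gain/loss fitted vs DMSO.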

Measured: AC50

Chain of Cytochrome P450 2C19 (Homo sapiens) (P33261 whole entry, looked up): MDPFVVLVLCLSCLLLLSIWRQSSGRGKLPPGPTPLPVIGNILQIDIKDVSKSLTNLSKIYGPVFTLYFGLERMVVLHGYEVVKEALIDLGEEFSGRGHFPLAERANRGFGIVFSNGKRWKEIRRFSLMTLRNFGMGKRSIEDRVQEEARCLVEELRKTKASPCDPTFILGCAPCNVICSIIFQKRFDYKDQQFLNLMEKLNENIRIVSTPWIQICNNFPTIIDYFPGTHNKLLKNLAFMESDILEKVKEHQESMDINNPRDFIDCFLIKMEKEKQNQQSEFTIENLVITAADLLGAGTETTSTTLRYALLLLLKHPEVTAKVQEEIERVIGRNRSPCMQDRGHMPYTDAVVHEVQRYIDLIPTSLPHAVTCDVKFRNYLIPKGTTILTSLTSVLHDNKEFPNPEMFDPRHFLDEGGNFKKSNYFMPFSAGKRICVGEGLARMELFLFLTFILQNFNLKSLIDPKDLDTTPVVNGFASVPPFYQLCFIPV

CSc1ccc(Oc2ccc(S(N)(=O)=O)cc2CN(C)C)cc1C
active: [2] 50 µM | [3] 12.1 µM | CYP2E1 (gene 1571) 47.6 µM
inactive: [1] | Caspase-3 (Homo sapiens) | [4] | CYP2C9 (gene 1559)

CC1(C)C(=O)NC(=O)N1CO
not listed: [5] | [6]
inactive: all other assays above

O=C1CCCCC1
not listed: [1] | CYP2C8 (gene 1558)
inactive: all other assays above

CN(C)C(=O)NC1(c2ccccc2)CCN(CCC[C@]2(c3ccc(Cl)c(Cl)c3)CCCN(C(=O)c3ccccc3)C2)CC1
active: [3] 20 µM | [4] 23.6 µM | CYP2C9 (gene 1559) 19.7 µM | CYP2E1 (gene 1571) 17.7 µM
not listed: [5]
inactive: all other assays above

NC(=Nc1ccccc1)Nc1ccccc1
active: [2] 50 µM
not listed: [5] | [6]
inactive: all other assays above

CC1=C(C)S(=O)(=O)CCS1(=O)=O
inactive: [1] | CYP2C8 (gene 1558) | CYP2E1 (gene 1571)
active: Caspase-3 (Homo sapiens) 69.8 µM | [2] 9.92 µM | [3] 89 µM | [4] 88 µM | CYP2C9 (gene 1559) 87.7 µM

CC(=O)OC1CC(C)OC(C)O1 (centres undefined)
active: [2] 50 µM
not listed: CYP2C8 (gene 1558) | [5]
inactive: all other assays above

CC(N)=O
not listed: [1]
inactive: all other assays above

COc1ccc(OC(F)(F)F)cc1CN[C@H]1CCCN[C@H]1c1ccccc1
inactive: [5] | [6] | CYP2C8 (gene 1558)
active: Caspase-3 (Homo sapiens) 81.8 µM | [2] 15.8 µM | [3] 86.1 µM | [4] 2.8 µM | CYP2C9 (gene 1559) 83.7 µM | CYP2E1 (gene 1571) 16.8 µM

S=c1[nH]c2ccccc2s1
active: [2] 10.7 µM
not listed: CYP2C8 (gene 1558) | [5]
inactive: all other assays above

Cc1cn([C@H]2C=C[C@@H](CO)O2)c(=O)[nH]c1=O
active: [3] 10.3 µM
not listed: CYP2C8 (gene 1558) | [5] | [6]
inactive: all other assays above

c1ccc2occc2c1
active: [3] 5.44 µM
not listed: CYP2C8 (gene 1558) | [5]
inactive: all other assays above

C=CCc1ccc(OC)c(OC)c1
active: [3] 2.13 µM
not listed: [1] | CYP2C8 (gene 1558)
inactive: all other assays above

Oc1ccccc1O
not listed: CYP2C8 (gene 1558) | [5]
inactive: all other assays above

CC(=O)CC(c1ccccc1)c1c(O)c2ccccc2oc1=O (centres undefined)
active: [3] 29.7 µM | [4] 5.47 µM | CYP2E1 (gene 1571) 73.8 µM
not listed: [1]
inactive: all other assays above

CO[C@@H]1COCC[C@@H]1N[C@@H]1CC[C@@](C(=O)N2CCc3ncc(C(F)(F)F)cc3C2)(C(C)C)C1
not listed: [1] | CYP2C8 (gene 1558)
inactive: all other assays above

COc1ccc(C(=O)Nc2nc3ccccc3c(NCc3ccccc3)c2C#N)cc1
inactive: Caspase-3 (Homo sapiens) | [6] | [3]
active: [5] 0.00721 µM | [2] 3 µM | [4] 22.1 µM | CYP2C8 (gene 1558) 16.7 µM | CYP2C9 (gene 1559) 16.3 µM | CYP2E1 (gene 1571) 20 µM

COC(=O)CCC(=O)OC
not listed: [1] | CYP2C8 (gene 1558) | [6]
inactive: all other assays above

CCCCCCC(C=O)=Cc1ccccc1
active: [3] 15.9 µM
not listed: [1] | [5] | [6]
inactive: all other assays above

O=C1O[C@H]([C@H](O)CO)C(O)=C1O
not listed: [1] | CYP2C8 (gene 1558)
inactive: all other assays above

CCc1nc(N)nc(N)c1-c1ccc(Cl)cc1
inactive: Caspase-3 (Homo sapiens) | [6]
active: [2] 23.8 µM | [3] 82.3 µM | CYP2C8 (gene 1558) 79.6 µM | CYP2C9 (gene 1559) 44.5 µM | CYP2E1 (gene 1571) 26 µM

CCCCC(CC)COP(=O)(OCC(CC)CCCC)OCC(CC)CCCC (centres undefined)
inactive: Caspase-3 (Homo sapiens) | CYP2C9 (gene 1559)
active: [2] 24.6 µM | [3] 8.38 µM | [4] 7.79 µM | CYP2E1 (gene 1571) 19.3 µM
